Shown are actives, neighbours in structure and some others; about 3.3% of the full set was active somewhere.
Sm TGR inh = qHTS Assay for the Inhibitors of Schistosoma Mansoni Peroxiredoxins; Schistosoma mansoni thioredoxin glutathione reductase (TGR), Q962Y6; AID 485364, 2010; purified TGR, DTNB reduction, TNB absorbance 405 nm; Potency, µM (series often up to 114 µM), for inactives: top-dose activity change, negative = inhibition, hits mostly inhibitors; 360,000 compounds, 3% hits; note: nearly all actives have a fitted effect of over 60% in size
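First, TGR (20 nM dispensed) and NADPH were mixed with compound. Second, a 15 min room-temperature incubation followed. Third, further NADPH and then DTNB were added to start the reaction. Finally, TNB absorbance was monitored kinetically.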
AmpC no deterg = qHTS Inhibitors of AmpC Beta-Lactamase (assay without detergent) | AmpC nitrocefin hydrolysis, absorbance 480 nm, 0.0001% Triton | Potency, µM (top dose mostly 57.1 µM), for inactives: at the highest dose activity change, negative = inhibition, most hits filed as inhibitors | 330,000 compounds, 0.52% hits | AID 485341, 2010;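 note: plate controls were no compound for no effect and no enzyme for full effect; nearly all actives have a fitted effect of over 20% in size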
Target sequence (P00811 whole entry, looked up): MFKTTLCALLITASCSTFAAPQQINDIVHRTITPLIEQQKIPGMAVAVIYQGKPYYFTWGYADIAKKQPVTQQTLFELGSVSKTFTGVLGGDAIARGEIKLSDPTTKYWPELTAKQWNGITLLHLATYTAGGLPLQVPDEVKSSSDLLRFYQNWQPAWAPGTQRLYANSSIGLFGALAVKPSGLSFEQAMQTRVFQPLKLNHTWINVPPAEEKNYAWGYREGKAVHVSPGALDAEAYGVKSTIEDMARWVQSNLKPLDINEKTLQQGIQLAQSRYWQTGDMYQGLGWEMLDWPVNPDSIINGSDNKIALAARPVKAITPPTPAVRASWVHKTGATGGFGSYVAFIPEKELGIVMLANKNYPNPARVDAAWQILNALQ
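AmpC (5.3 nM in the dispensed reagent) in 20 mM phosphate pH 7.0 with 0.01% (detergent screen) or 0.0001% Triton X-100 was preincubated with compounds for 15 min at room temperature. Nitrocefin was then added from an 800 uM solution, and hydrolysis was followed at 480 nm.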
AmpC detergent = qHTS Inhibitors of AmpC Beta-Lactamase (assay with detergent); 370,000 compounds, 0.041% hits; AID 485294, 2010; P00811; Potency, µM (titrated, usually from 114 µM), for inactives: at the highest dose activity change, negative = inhibition, most hits filed as inhibitors; AmpC hydrolysis of nitrocefin, absorbance 480 nm, 0.01% Triton;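 note: 0% = no-compound wells and -100% = no-enzyme wells; nearly all actives have a fitted effect of over 25% in size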
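20 mM phosphate pH 7.0 + 0.01% (detergent screen) or 0.0001% Triton X-100; 5.3 nM AmpC reagent; cpd preinc 15 min RT; nitrocefin (800 uM stock) to start; A480 q20 s × 4 min; Activity was normalised to no-enzyme and no-compound control wells.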
Numbers without * were called inactive; ? = inconclusive; . = no result given; [ ] = dose if it differs, or a comment. Calls come from the whole dose curve; as a rule, active = well fitted curve in the direction sought with a large enough effect; inconclusive = small, poorly fitted or top-dose-only effect, or another doubt; inactive = no such curve, though single readings can be large; an effect the other way counts as inactive or inconclusive. Unless noted, % is set by controls: 0 for no effect and ±100 for the full control effect; potency is the fitted concentration of half-maximal effect.

SMILES	Sm TGR inh	AmpC no deterg	AmpC detergent
CCOc1ccc(C2C(C(=O)c3cccs3)=C(O)C(=O)N2CCN2CCOCC2)cc1 (configuration not stated)	-17%	61%	-10%
CCN(c1ccccc1)S(=O)(=O)c1ccc(OC)c(NC(=O)c2c(C)noc2C)c1	-1%	-24%	-9%
O=C(NCc1cccnc1)C1c2ccccc2C(=O)N1Cc1ccco1 (configuration not stated)	35µM*	-6%	-7%
CCc1ccc(N2CC(C(=O)NNC(=O)c3ccc(F)cc3)CC2=O)cc1 (configuration not stated)	-4%	-14%	?
COCCn1c(SCC(=O)Nc2cccc(F)c2)nc2c(c1=O)SCC2	-1%	-24%	-4%
Cc1cc(Br)ccc1NC(=O)CN(C)Cc1cccs1	10%	-4%	-14%
CCc1nc2cc([N+](=O)[O-])c([N+](=O)[O-])cc2[nH]1	2%	-24%	-16%
O=C(COC(=O)CNC(=O)c1ccccc1Cl)NC1CC1	.	-19%	.
O=CNc1ccc(OC(=O)c2cncc(Br)c2)cc1	3%	-5%	-9%
CCSc1nnnn1-c1ccccc1	0%	-4%	2%
Nc1c(C(=O)CSc2nc(-c3ccccc3)cs2)c(=O)[nH]c(=O)n1C1CC1	-21%	-20%	8%
Clc1ccccc1Cn1c(/C=C/c2ccco2)nc2ccccc21	32µM*	-14%	?
COC(=O)C(NC(=O)c1ccc(F)cc1)(Nc1ncc(S(=O)(=O)c2ccc([N+](=O)[O-])cc2)s1)C(F)(F)F (configuration not stated)	2%	8.9µM*	-14%
O=C(Cn1c(-c2ccco2)nc2ccccc21)N1CCCCC1	?	15%	6%
Cc1c(/C(O)=C2/C(=O)C(=O)N(CCN3CCOCC3)C2c2ccccn2)cnn1-c1ccccc1 (configuration not stated)	22µM*	55%	-7%
CCCSCCCNC(=O)C1CCN(C(=O)c2cnn(-c3ccccc3)c2-n2cccc2)CC1	-7%	.	3%
CCOc1ccccc1OCCC(=O)NNC(=O)Cn1nc(C)cc1C	8%	-4%	-16%
O=C(c1ccco1)N1N=C(c2ccc(Br)cc2)CC1c1ccco1 (configuration not stated)	-18%	-25%	1%
COc1cc(NS(=O)(=O)c2c(C(=O)N3CCOCC3)c(C)n(C)c2C)cc(OC)c1OC	5%	2%	3%
CCOC(=O)C1C2C=CC3(CN(c4ccc(Cl)c(F)c4)C(=O)C13)O2 (configuration not stated)	3%	-10%	-10%
O=C(Nc1ccc(C(=O)N2CCC(N3CCOCC3)CC2)cc1)c1ccc(Br)o1	32µM*	-3%	0%
Cc1c(N/C=C(\Cl)C(=O)C(F)(F)F)c(=O)n(-c2ccccc2)n1C	14µM*	-15%	-9%
CC(C)C(=O)Nc1nnc(NC(=S)Nc2ccccc2)s1	25µM*	-33%	?
COc1ccc(CCNC(=O)C2(C)CCC(=O)N2Cc2ccc(C)cc2)cc1OC (configuration not stated)	7%	25%	-3%
COc1ccccc1NC(=O)CSc1nnc(-c2ccco2)o1	4%	-8%	-12%
SMILES	Sm TGR inh	AmpC no deterg	AmpC detergent
COC(=O)c1c(-c2ccco2)csc1NC(=O)C1CC=CCC1C(=O)O (configuration not stated)	45µM*	3%	6%
O=C(NC1CC1)C1=C[C@@H](c2c[nH]c3ccccc23)C[C@@H](OCCCCO)O1	4%	15%	3%
COCCCNC1=C(Cl)C(=O)c2ccccc2C1=O	-32%	-13%	-1%
N#CC1=C(N)Oc2cc(O)c(C=Nc3ccccc3)cc2C1c1ccccc1 (configuration not stated)	-5%	-18%	-5%
O=[N+]([O-])c1ccc(O)c(/C=N/NC(=S)Nc2ccc(Cl)cc2Cl)c1	8%	-40%	-6%
O=C(NC(=S)Nc1ccccc1Br)c1ccco1	35µM*	-16%	4%
CCN(CC)C(=O)Cn1nnc(-c2ccc(C)o2)n1	25µM*	32%	-13%
FC(F)Oc1ccc(C2N=C(c3ccccc3)NO2)cc1 (configuration not stated)	?	-32%	-9%
Cc1ccc2c(c1)c1c3n2CCN(C(=O)CCl)C3CCC1 (configuration not stated)	22µM*	21%	4%
NC(=O)Cn1cc(C(=O)C(=O)N2CCOCC2)c2ccccc21	-7%	-11%	-3%
Nc1cc[n+](CC(=O)c2ccccc2)cc1	-9%	-12%	?
CCOc1ccc(NC(c2ccccn2)c2oc(CO)cc(=O)c2O)cc1 (configuration not stated)	10µM*	-13%	-1%
O=S(=O)(c1ccccc1)c1nc(-c2ccccc2)oc1NCc1cccnc1	-26%	44%	1%
CCC(=O)Nc1ccc(NC(=S)NC(=O)/C=C/c2ccccc2)cc1	-23%	-41%	?

High-throughput results: PubChem, National Center for Advancing Translational Sciences (NCATS)
